# Bioassay records (PubChem BioAssay)
# Many of the other results were omitted from the sample, so hits are more common in it than they were.
# mHTT-CaM PPI inh: mHTT-calmodulin interaction abrogation; AlphaScreen His-mHTT/GST-CaM binding, luminescence; inhibition, % at 15 µM; 3.6% of 190,000 active
# Target sequence (P42858 whole entry, looked up, change not shown): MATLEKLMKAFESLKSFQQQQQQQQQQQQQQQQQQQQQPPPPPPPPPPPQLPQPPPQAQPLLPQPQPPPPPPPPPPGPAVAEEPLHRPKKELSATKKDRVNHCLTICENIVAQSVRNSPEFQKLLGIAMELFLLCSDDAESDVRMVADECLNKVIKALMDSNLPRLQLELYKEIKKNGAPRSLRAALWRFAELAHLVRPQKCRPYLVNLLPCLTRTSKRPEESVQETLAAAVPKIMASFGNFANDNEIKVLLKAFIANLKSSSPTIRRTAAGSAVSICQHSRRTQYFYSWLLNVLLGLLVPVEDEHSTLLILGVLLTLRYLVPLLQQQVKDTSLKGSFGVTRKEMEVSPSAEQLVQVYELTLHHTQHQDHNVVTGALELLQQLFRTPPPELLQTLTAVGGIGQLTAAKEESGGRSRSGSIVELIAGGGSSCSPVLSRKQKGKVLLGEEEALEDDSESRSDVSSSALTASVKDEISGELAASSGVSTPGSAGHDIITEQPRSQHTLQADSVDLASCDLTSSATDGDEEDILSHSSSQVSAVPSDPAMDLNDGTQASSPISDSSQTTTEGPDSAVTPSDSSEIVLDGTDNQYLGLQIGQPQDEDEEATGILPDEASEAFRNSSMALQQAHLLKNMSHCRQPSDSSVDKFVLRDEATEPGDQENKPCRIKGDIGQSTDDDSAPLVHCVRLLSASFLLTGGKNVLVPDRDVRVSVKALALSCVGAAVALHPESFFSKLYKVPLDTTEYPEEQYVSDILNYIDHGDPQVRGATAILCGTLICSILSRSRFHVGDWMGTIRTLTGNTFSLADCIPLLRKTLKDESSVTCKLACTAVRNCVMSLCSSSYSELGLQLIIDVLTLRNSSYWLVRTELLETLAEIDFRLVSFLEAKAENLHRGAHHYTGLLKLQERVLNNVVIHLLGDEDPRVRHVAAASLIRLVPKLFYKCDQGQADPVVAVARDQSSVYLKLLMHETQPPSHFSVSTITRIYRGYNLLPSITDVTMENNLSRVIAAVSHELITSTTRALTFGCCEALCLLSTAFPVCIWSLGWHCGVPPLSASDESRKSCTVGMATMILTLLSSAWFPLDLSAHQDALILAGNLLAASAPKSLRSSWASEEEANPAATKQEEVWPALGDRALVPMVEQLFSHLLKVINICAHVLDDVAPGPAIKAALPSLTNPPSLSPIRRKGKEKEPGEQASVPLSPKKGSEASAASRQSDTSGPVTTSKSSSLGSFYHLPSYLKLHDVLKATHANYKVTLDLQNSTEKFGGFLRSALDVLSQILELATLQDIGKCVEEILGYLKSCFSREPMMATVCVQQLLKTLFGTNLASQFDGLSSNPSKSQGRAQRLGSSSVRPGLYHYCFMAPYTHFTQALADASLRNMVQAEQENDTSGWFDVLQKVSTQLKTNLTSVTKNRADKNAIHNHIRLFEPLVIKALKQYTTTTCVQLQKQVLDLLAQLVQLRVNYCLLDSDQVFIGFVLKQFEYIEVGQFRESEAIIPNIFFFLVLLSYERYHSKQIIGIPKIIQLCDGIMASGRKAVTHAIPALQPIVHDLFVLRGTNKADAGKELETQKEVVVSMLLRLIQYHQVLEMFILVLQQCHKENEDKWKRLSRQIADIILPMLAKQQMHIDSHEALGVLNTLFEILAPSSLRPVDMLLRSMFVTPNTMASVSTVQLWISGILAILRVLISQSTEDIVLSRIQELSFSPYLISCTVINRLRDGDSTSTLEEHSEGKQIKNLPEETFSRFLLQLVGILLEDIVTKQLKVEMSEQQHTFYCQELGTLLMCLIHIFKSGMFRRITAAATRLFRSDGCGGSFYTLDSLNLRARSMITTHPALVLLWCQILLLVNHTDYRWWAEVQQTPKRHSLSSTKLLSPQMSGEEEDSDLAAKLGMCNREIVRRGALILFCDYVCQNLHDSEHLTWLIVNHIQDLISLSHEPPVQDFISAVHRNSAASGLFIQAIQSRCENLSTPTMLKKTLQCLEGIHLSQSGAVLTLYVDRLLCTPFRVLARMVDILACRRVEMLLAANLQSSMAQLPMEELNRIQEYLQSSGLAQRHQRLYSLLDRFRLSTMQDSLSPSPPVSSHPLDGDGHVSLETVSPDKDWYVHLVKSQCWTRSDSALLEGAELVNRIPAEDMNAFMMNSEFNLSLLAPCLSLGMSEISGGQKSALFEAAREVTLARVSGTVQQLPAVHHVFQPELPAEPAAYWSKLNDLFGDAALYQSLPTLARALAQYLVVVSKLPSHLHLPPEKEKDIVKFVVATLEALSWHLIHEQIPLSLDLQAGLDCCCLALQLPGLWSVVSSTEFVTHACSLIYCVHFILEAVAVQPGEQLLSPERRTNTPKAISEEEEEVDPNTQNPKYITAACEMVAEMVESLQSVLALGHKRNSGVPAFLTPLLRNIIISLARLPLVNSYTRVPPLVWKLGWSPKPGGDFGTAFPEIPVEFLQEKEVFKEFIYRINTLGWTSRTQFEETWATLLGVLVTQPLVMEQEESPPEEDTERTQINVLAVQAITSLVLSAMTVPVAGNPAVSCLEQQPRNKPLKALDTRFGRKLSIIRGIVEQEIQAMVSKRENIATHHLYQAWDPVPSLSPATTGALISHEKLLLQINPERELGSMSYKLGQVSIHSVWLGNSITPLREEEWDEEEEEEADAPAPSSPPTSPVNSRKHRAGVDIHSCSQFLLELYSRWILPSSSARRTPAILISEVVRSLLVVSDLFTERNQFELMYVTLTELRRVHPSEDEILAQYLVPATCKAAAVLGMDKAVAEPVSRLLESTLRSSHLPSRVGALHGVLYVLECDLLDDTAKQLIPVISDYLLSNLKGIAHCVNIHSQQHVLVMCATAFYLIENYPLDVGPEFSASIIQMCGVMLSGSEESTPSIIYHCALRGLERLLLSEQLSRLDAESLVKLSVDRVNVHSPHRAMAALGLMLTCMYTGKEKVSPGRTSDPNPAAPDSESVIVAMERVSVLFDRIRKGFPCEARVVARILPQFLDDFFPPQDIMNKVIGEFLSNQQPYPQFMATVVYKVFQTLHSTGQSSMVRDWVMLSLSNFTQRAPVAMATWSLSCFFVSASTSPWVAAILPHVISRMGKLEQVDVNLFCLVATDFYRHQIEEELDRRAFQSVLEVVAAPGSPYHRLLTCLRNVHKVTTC
# Pf apPOL block: Pf-apPOL DNA polymerase inhibition; Recombinant Pf-apPOL, molecular beacon fluorescence, 1.5 h; inhibition, % at 10 µM; 0.25% of 210,000 active; AID 1794808
# Hits are given with their value; i = inactive; nt = no result given. Cut-off read from the data, not from the text of the source: active = inhibition above about 50%; inactive = the rest.
SMILES,mHTT-CaM PPI inh,Pf apPOL block
COc1ccc(Br)cc1C(=O)Nc1cccc(-c2nc3ncccc3o2)c1,i,i
O=C(c1ccncc1)N1CCC(n2nc(-c3ccsc3)ccc2=O)CC1,i,i
Cc1c(Cl)c([N+](=O)[O-])nn1CCCC(=O)Nc1ccc([N+](=O)[O-])cc1Cl,i,i
CCOc1ccccc1NC(=O)C(=O)NCc1ccc(CC)cc1,i,i
CN(C)S(=O)(=O)c1cc(C(=O)NCc2cccnc2)c(Cl)cc1Cl,i,i
O=S(=O)(c1ccccc1C(F)(F)F)N1CCc2nc[nH]c2C1,i,i
N#CC1=C(S)NC(O)(c2ccccc2)C([n+]2ccccc2)C1c1ccccc1F (centres undefined),56,i
O=C1C(=O)N(Cc2ccc(Cl)c(Cl)c2)c2ccccc21,93.0,i
CCNC(=O)Nc1cc(C)ccc1N1CCCN(Cc2ccc(F)c(F)c2)C1=O,i,i
CN(C)CCN(C(=O)CCc1ccccc1)c1nc2c(Cl)cccc2s1,62,i
CCOc1ccc(CN2CCc3nc(Nc4ccccc4)ncc3C2)cc1OC,i,i
COC(=O)CNC(=O)N1CCOc2ccc(C)cc21,i,i
Cc1ccnc2c([N+](=O)[O-])cccc12,i,i
CC(=O)c1ccc(NS(=O)(=O)c2ccc3[nH]c4c(c3c2)CCCC4)cc1,63,i
COc1ccc(C2=NC3(CCCCC3)N(CC(=O)Nc3ccc(F)c(Cl)c3)C2=O)cc1,100,i
Cc1cc(C)c(S(=O)(=O)N=C2C=CC(=O)C=C2)cc1C,i,i
COc1cccc(CNc2cccc3cccnc23)c1O,54.0,i
O=C(c1nn2c(c1Cl)NC(c1ccccc1)CC2C(F)(F)F)N1CCc2ccccc2C1 (centres undefined),72,i
COc1ccc(-c2c3c(=O)n(C)c(=O)n(C)c3cn2-c2ccccc2OC)cc1,i,78
Cc1cccc(S(=O)(=O)NC2CCN(c3ccccc3)C2=O)c1 (centres undefined),i,60
COc1ccc(CNCc2ccc(C)cc2C)c(OC)c1,i,i
COc1ccc(C2CC(C(F)(F)F)n3nc(C(=O)NCc4ccccc4)c(Cl)c3N2)cc1 (centres undefined),i,i
CCCNC(=O)c1cc(C)nc2ccc(F)cc12,100,i
COc1cccc(N2C=C(C(=O)N3CCCC3)S(=O)(=O)c3ccc(Cl)cc32)c1,i,i
Cc1ccc(-c2nnc(N3CCC(C(=O)N4CCN(C)CC4)CC3)o2)cc1,i,i
SMILES,mHTT-CaM PPI inh,Pf apPOL block
CSc1ccc(C=Nc2c(-c3ccco3)nc3ccccn23)cc1,80,i
COc1ccc(C(=O)N2CC(=O)Nc3ccc(Cl)cc3C2c2ccc(F)cc2)cc1OC (centres undefined),71,i
CN(C)/C=C1\C(=O)N(c2nc3ccccc3s2)N=C1c1ccccc1,i,i
COc1cc(OC)c(-c2nc(-c3ccsc3)c(-c3ccccc3)[nH]2)cc1OC,68,i
O=[N+]([O-])c1c(N2CCOCC2)c([N+](=O)[O-])c(N2CCOCC2)c([N+](=O)[O-])c1N1CCOCC1,i,i
OCCNc1nc(N2CCCCC2)nc(N2CCCCC2)n1,i,nt
Cc1cc(=O)oc(C)c1C(=O)NCc1ccccn1,57.0,i
O=C1c2[nH]nc(-c3ccccc3)c2C(c2ccccc2)N1c1ccccc1 (centres undefined),i,i
COc1cc(CN2CCN(c3ccc(Cl)cc3)CC2)c([N+](=O)[O-])cc1OC,i,i
C[C@@H]1CCC(=O)N(CC[C@H](Sc2ccccc2)c2ccccc2)CC1,i,i
Cc1cc(O)c(C(C)C)cc1N=C1CSC(=O)N1,53,i
CCNC(=O)N1CC(C(=O)NCC2CC2)CC(c2ccc(F)c(C)c2)C1 (centres undefined),i,i
CC1CCCN(C(=O)COc2ccc(Cl)cc2)C1 (centres undefined),i,i
O=C(Nc1ccccc1Cl)c1cnc(-c2ccc(F)cc2)nc1-c1ccncc1,i,i
Cc1ccc2c(Nc3ccc(C)c(F)c3)c(-c3nc(C)no3)cnc2n1,i,i
CCOc1ccc(NC(=O)CCN2CCN(C3c4ccccc4-c4ccccc43)CC2)cc1,i,i
COc1cccc2sc(N3CCc4ccccc4C3)nc12,93,i
COc1ccc2c(c1)c(CC(=O)NCc1cccnc1)c(C)n2C(=O)c1ccc(Cl)cc1,58.0,i
Cc1ccc2c(c1)/C(=C/c1ccc3c(c1)OCO3)c1cccnc1-2,52.2,i
Cc1ccc(-n2nnc(C(=O)O)c2-c2cccnc2)c(F)c1,i,i
N#CCCS(=O)(=O)c1ccc(Cl)c(Cl)c1,i,i
Cc1oc2cc(OC(C)C)ccc2c(=O)c1-c1ccccc1,i,i
Cn1cc(Br)c(C(=O)Nc2ccc(Br)cc2)n1,i,i
COCc1[nH]nc2c1C(c1ccc(OC)c(OC)c1)C(C#N)=C(N)O2 (centres undefined),i,i
O=c1cc[nH]c2cc(N3CCOCC3)c(F)cc12,i,80
SMILES,mHTT-CaM PPI inh,Pf apPOL block
COc1cccc(CNc2ncccn2)c1OC,i,i
CN1C(=O)C2CCCCN2c2ccc(C(=O)N3CCN(c4ccc(Cl)cc4)CC3)cc21 (centres undefined),68,i
O=C(c1cnn2c3c(cnc12)CCCC3)N1CCCCCC1,i,i
Nc1nnc(-c2ccccc2)s1,i,i
CCS(=O)(=O)c1ccc(-c2nnc(NC(=O)c3c[nH]c4ccccc34)o2)cc1,i,i
COc1ccc(C2CC(c3ccccc3Cl)=NN2C(=O)CN(C)C(C)=O)cc1 (centres undefined),96,i
CN(C)c1ccc(CN2CCc3c([nH]c4ccccc34)C2)cc1,59.7,i
COc1ccc(-n2c(C)cc(=O)cc2C)c([N+](=O)[O-])c1,i,i
COc1ccc(C2=NC3(CCN(C(C)=O)CC3)NC(c3cc(Cl)ccc3O)C2)cc1 (centres undefined),98.7,i
CCCC(=O)Nc1ccc(NC(=O)c2ccccc2)cc1,i,i
COc1cc(C2C3=C(CCCC3=O)NC3=C2C(=O)c2ccccc23)ccc1O (centres undefined),i,i
c1ccc(-c2noc(-c3cc(N4CCOCC4)nc4ccccc34)n2)cc1,i,i
NC(=O)c1ccc(NC(=O)CN2CCN(C3c4ccccc4-c4ccccc43)CC2)cc1,59.0,i
O=C1N(c2ccccc2)C(c2ccccc2)N2CCCN12 (centres undefined),i,i
CCOc1ccc(OCCCOc2ccc([N+](=O)[O-])cc2)cc1,i,i
O=C(NCCc1ccccc1)c1cncc(-c2ccc(F)cc2F)c1,i,i
CC1=Nc2ccccc2C1=Cc1c(O)n(-c2cccc(Br)c2)c(=O)[nH]c1=O,96,i
Cc1cc2c(N3CCC(C(=O)Nc4ccc(F)c(F)c4)CC3)nccc2s1,i,i
FC(F)(F)c1ccc(-n2cccc2C=NNc2c(Cl)cc(C(F)(F)F)cc2Cl)cc1,nt,i
Cc1cc(N2CCN(C)CC2)nc2ccc(NC(=O)c3ccc([N+](=O)[O-])cc3Cl)cc12,i,i
CCN1CCc2c(sc(NC(=O)Nc3ccc(Cl)c(Cl)c3)c2C(N)=O)C1,85,i
COCOCCn1cc(CN2CCS(=O)(=O)N(Cc3ccc(-c4ccc(Cl)c(Cl)c4)cc3)C(C(C)C)C2=O)nn1 (centres undefined),99.9,i
COCCCNC(=O)c1c(NC(=O)c2ccc(F)cc2)sc2c1CCCC2,i,i
COc1cc(C(=O)Nc2ccc3oc(-c4ccccc4)cc(=O)c3c2)cc(OC)c1OC,i,i
